# According to the supplement of paper PMC11555231:
# Molecular target: PADI4, Q9UM07
# Experiment: log2 enrichment score relative to parent PADI4_3 peptide (binding to PADI4); higher = tighter binding than parent
# Details: CaCl2: 10 mM
# Procedure: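 Deep mutational scan of the cyclic peptide PADI4_3 (ClAc-D-Tyr1 initiator, thioether-cyclised to Cys12, C-terminal Gly plus HA tag, mRNA-displayed). Positions 2-11 were each randomised by NNK codons; Met was reprogrammed as N-methyl-alanine (MeA). One round of equilibrium panning against bead-immobilised human PADI4 (100 nM, 10 mM CaCl2, RT). Log2 enrichment (bound/input frequency) relative to the parent sequence (0 = parent), mean of three independent selections.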
# Sequence of PADI4, Q9UM07 (Q9UM07 whole entry): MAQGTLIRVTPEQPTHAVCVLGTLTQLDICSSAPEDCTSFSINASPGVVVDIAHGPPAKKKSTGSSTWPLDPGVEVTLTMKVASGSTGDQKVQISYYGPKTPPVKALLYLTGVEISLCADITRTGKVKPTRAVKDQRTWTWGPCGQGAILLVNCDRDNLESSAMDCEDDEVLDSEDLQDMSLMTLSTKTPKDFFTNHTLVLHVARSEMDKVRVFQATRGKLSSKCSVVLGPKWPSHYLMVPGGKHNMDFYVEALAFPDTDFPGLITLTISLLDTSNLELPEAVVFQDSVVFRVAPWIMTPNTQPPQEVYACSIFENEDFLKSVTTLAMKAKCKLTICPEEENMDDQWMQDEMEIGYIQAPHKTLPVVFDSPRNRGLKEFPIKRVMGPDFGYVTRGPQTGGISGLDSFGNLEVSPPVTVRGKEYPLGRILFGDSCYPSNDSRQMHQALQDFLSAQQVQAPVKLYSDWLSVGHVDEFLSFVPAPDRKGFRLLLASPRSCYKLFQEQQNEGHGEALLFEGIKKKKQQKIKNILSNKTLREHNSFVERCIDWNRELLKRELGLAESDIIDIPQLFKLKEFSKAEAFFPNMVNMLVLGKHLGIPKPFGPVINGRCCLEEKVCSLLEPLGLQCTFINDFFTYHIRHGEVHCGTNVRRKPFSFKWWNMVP
row,Binder,log2 enrichment score
1,YRDHHYRHPEYCG [PADI4_3_K10E K10E],-1.11
2,YRDHHYRHRKYCG [PADI4_3_P9R P9R],-1.83
3,YRDRHYRHPKYCG [PADI4_3_H4R H4R],2.48
4,YRDKHYRHPKYCG [PADI4_3_H4K H4K],-2.3
5,YRDHHYRRPKYCG [PADI4_3_H8R H8R],-3.15
6,YRDHHRRHPKYCG [PADI4_3_Y6R Y6R],-0.786
7,YRDHHYRHCKYCG [PADI4_3_P9C P9C],-2.79
8,YRDHHSRHPKYCG [PADI4_3_Y6S Y6S],-2.21
9,YRDCHYRHPKYCG [PADI4_3_H4C H4C],-3.15
10,YRDHKYRHPKYCG [PADI4_3_H5K H5K],-2.71
11,YRDHHYRHPKECG [PADI4_3_Y11E Y11E],-4.21
12,YRHHHYRHPKYCG [PADI4_3_D3H D3H],-3.57
13,YDDHHYRHPKYCG [PADI4_3_R2D R2D],-3.75
14,YRDHHYSHPKYCG [PADI4_3_R7S R7S],-0.05
15,YRDHHYRCPKYCG [PADI4_3_H8C H8C],-2.95
16,YRDHHYRHSKYCG [PADI4_3_P9S P9S],-1.69
17,YRDHHYCHPKYCG [PADI4_3_R7C R7C],-0.84
18,YRDHHYKHPKYCG [PADI4_3_R7K R7K],-0.44
19,YRDHHYRHPDYCG [PADI4_3_K10D K10D],-2.34
20,YRDHCYRHPKYCG [PADI4_3_H5C H5C],-4

row,Binder,log2 enrichment score
1,YRDHHYRHPKDCG [PADI4_3_Y11D Y11D],-3.74
2,YRDHHYRHPKRCG [PADI4_3_Y11R Y11R],-3.96
3,YRDHHYRHPKYCG [PADI4_3_R7R R7R],0
4,YRDHHYRHPSYCG [PADI4_3_K10S K10S],-1.42
5,YRDHRYRHPKYCG [PADI4_3_H5R H5R],-3.55
6,YRDHHYRHDKYCG [PADI4_3_P9D P9D],-2.06
7,YRRHHYRHPKYCG [PADI4_3_D3R D3R],-2.94
8,YRDHHYRHPKYCG [PADI4_3_H4H H4H],0
9,YRDHSYRHPKYCG [PADI4_3_H5S H5S],-3.98
10,YRDHHYRHPRYCG [PADI4_3_K10R K10R],-0.238
11,YRDHHYRHPCYCG [PADI4_3_K10C K10C],-2.06
12,YRDEHYRHPKYCG [PADI4_3_H4E H4E],-3.05
13,YRDHHYRHKKYCG [PADI4_3_P9K P9K],-1.76
14,YEDHHYRHPKYCG [PADI4_3_R2E R2E],-2.93
15,YRDHHYRSPKYCG [PADI4_3_H8S H8S],-2.81
16,YRKHHYRHPKYCG [PADI4_3_D3K D3K],-3.84
17,YRDHHYREPKYCG [PADI4_3_H8E H8E],-3.8
18,YRDHHYRHPKYCG [PADI4_3_D3D D3D],0
19,YRDDHYRHPKYCG [PADI4_3_H4D H4D],-4.33
20,YRDHHYDHPKYCG [PADI4_3_R7D R7D],0.031

row,Binder,log2 enrichment score
1,YRDHHKRHPKYCG [PADI4_3_Y6K Y6K],-1.84
2,YRDHHYRHPKYCG [PADI4_3_K10K K10K],0
3,YCDHHYRHPKYCG [PADI4_3_R2C R2C],-2.34
4,YRDHHDRHPKYCG [PADI4_3_Y6D Y6D],-2.27
5,YRDHHYEHPKYCG [PADI4_3_R7E R7E],-0.753
6,YRDHEYRHPKYCG [PADI4_3_H5E H5E],-4.25
7,YRDHDYRHPKYCG [PADI4_3_H5D H5D],-4.15
8,YSDHHYRHPKYCG [PADI4_3_R2S R2S],-2.91
9,YRDHHYRHEKYCG [PADI4_3_P9E P9E],-1.89
10,YRDHHYRHPKYCG [PADI4_3_R2R R2R],0
11,YREHHYRHPKYCG [PADI4_3_D3E D3E],-2.84
12,YRDHHYRKPKYCG [PADI4_3_H8K H8K],-3.86
13,YRDHHERHPKYCG [PADI4_3_Y6E Y6E],-1.85
14,YRDHHYRDPKYCG [PADI4_3_H8D H8D],-3.82
15,YKDHHYRHPKYCG [PADI4_3_R2K R2K],0.59
16,YRDHHCRHPKYCG [PADI4_3_Y6C Y6C],-3.47
17,YRDHHYRHPKKCG [PADI4_3_Y11K Y11K],-4.77
18,YRCHHYRHPKYCG [PADI4_3_D3C D3C],-4.3
19,YRDHHYRHPKCCG [PADI4_3_Y11C Y11C],-3.92
